Screen size: about 270,000 compounds; about 5,800 (2.1%) were called active. Inconclusive results (about 16%) are left out. The sample holds actives, similar compounds and a random draw of the others, so the mix is not that of the screen. Calls come from the whole dose curve; as a rule, active = well fitted inhibition curve with a large enough effect; inconclusive = small, poorly fitted or top-dose-only effect; inactive = flat fitted curve, though single readings scatter.
Target: Microtubule-associated protein tau (Homo sapiens) (UniProt P10636)
Sequence (P10636 561-689 P618L limits assumed): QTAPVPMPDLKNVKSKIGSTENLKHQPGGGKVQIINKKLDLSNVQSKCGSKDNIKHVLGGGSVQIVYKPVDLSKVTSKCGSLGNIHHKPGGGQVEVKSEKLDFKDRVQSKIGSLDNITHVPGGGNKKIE
Test: qHTS for Inhibitors of Tau Fibril Formation, Thioflavin T Binding; note: nearly all actives have a fitted effect of over 55% in size
Conditions: recombinant tau K18 P301L (four-repeat tau fragment), heparin-induced fibrillization, ThT fluorescence; series mostly up to 57.4 µM; activity, negative = inhibition: at the top concentration
Summary of the method: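 In this qHTS, human K18 P301L tau is incubated with compound and heparin for 6 hr at 37 C, and Thioflavin T fluorescence then reports fibril load.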
% is set by controls: 0 for no effect and ±100 for the full control effect; potency is the fitted concentration of half-maximal effect.

| Structure (SMILES) | activity, negative = inhibition | Potency |
| --- | --- | --- |
| N#Cc1cc([N+](=O)[O-])ccc1Oc1cccc(/C=N/NC(=O)c2ccc(Cl)cc2)c1 | -6.07% (inactive) |  |
| COc1cc(/C=N/Nc2nc3ccccc3s2)ccc1O |  | 5.62 µM (active) |
| COC(=O)c1scc(-c2ccc(C)cc2)c1S(=O)(=O)Nc1cc(Cl)c(OC)cc1OC | -2.57% (inactive) |  |
| CCc1ccc2ncc3c(-c4ccc(C)cc4)nn(CC(=O)NCc4ccccc4)c3c2c1 | -6.61% (inactive) |  |
| O=C(Nc1ccon1)c1sc2ccccc2c1Cl | -23.4% (inactive) |  |
| N#C/C(=C/c1ccc(N2CCCCC2)o1)C(=O)NCCc1c[nH]c2ccccc12 |  | 4.47 µM (active) |
| O=[N+]([O-])c1ccc(N2CCN(c3ccc(O)cc3)CC2)c(Cl)c1 |  | 6.31 µM (active) |
| CCOc1cccc(CNC(=O)c2ccc(N3CCCC3)c(NC(=O)Nc3ccccc3CC)c2)c1 | 7.65% (inactive) |  |
| COc1ccc(C)cc1N(C)C(=O)c1c(C)oc2ncnc(N3CCOCC3)c12 | -4.51% (inactive) |  |
| CCc1ccccc1NC(=O)Cn1c(=O)n(CC2CCC(C(=O)NCCc3ccccc3)CC2)c(=O)c2ccccc21 (stereo unspecified) | -5.1% (inactive) |  |
| CCc1cccc(C)c1NS(=O)(=O)c1ccc(-c2cc(C)no2)s1 | 6.56% (inactive) |  |
| Cc1nonc1C(=O)N/N=C/c1ccc(O)cc1 | -13.5% (inactive) |  |
| COc1ccccc1Nc1c2c(nc3ccc(NC(=O)/C=C/c4cc(OC)c(OC)c(OC)c4)cc13)CCCC2 |  | 14.1 µM (active) |
| N#C/C(=C\c1ccc(N2CCOCC2)o1)C(=O)N1CCOCC1 | -14.6% (inactive) |  |
| COc1cc(C(=O)NCCc2csc3nc(-c4ccccc4C)nn23)cc(OC)c1OC | -11.2% (inactive) |  |
| Cc1ccc(-c2csc(SCC(=O)Nc3cc(C)on3)n2)cc1 | -1.99% (inactive) |  |
| COc1ccc(Cl)cc1NC(=O)CCn1c(=O)c2cccn2c2ccccc21 | -13.7% (inactive) |  |
| CCN1CCc2nc(NC(=O)c3cc(F)c(F)cc3Cl)sc2C1 | 7.9% (inactive) |  |
| Cc1ccc(C(=O)COC(=O)CCCC(=O)NC2CCCCC2)cc1[N+](=O)[O-] | -0.262% (inactive) |  |
| COc1cccc(-n2cc(C(=O)NCc3cccc(Cl)c3)c3ccccc3c2=O)c1 | -10.9% (inactive) |  |
| O=C(COc1ccccc1F)Nc1ccc(C(=O)OCc2cc(=O)n3nc(C4CC4)sc3n2)cc1 | -5.48% (inactive) |  |
| CCOc1ccccc1/C=c1\sc2nc(-c3ccco3)nn2c1=O |  | 22.4 µM (active) |
| Cc1nc(NNC(=O)c2ccccc2)cc(-c2ccccc2)n1 | -2.19% (inactive) |  |
| O=C(Nc1ccccc1Cl)/C(Cl)=C(\Cl)S(=O)c1ccccc1 (stereo unspecified) |  | 2.82 µM (active) |
| O=C(CCC(=O)c1cccs1)NCc1ccccc1 | 0.274% (inactive) |  |
| Cc1cccc(CC(=O)Nc2cccc(-c3cn4cccnc4n3)c2)c1 | -5.47% (inactive) |  |

| Structure (SMILES) | activity, negative = inhibition | Potency |
| --- | --- | --- |
| O=C(CN1C(=O)CCn2nc(-c3ccccc3)cc21)NCc1ccccc1 | -0.0678% (inactive) |  |
| Clc1ccccc1CSc1nnc(-c2ccco2)c(-c2ccco2)n1 |  | 17.8 µM (active) |
| O=C1/C(=C/c2ccc3c(c2)OCO3)CCC/C1=C\c1ccc2c(c1)OCO2 |  | 3.98 µM (active) |
| CCOC(=O)C1=C(C)NC(=O)NC1c1ccccc1 (stereo unspecified) | -5.11% (inactive) |  |
| CCc1ccc(NC(=O)CN2C(=O)CCSc3ccc(S(=O)(=O)N4CCCC4)cc32)cc1 | 8.06% (inactive) |  |
| CCc1nc2cccnc2n1-c1ccc(CC(=O)Nc2c(C)cccc2C)cc1 | -7.47% (inactive) |  |
| CC(=O)N1C(=O)/C(=C2\SC(=S)N(NC(=O)c3ccc(O)cc3)C2=O)c2ccccc21 |  | 25.1 µM (active) |
| CCc1cnc2c(c1SCC(=O)N1CCC(C)CC1)c(=O)n(C)c(=O)n2C | -7.64% (inactive) |  |
| CC(CC(=O)N1CCN(c2ccccc2)CC1)c1ccccc1 (stereo unspecified) | -1.05% (inactive) |  |
| COc1ccc(OC)c(NC(=O)CSC2=Nc3ccccc3C3=NC(CC(=O)NCCc4ccccc4)C(=O)N23)c1 (stereo unspecified) | -3.76% (inactive) |  |
| CCC1=NN2C(=N)/C(=C/c3cc(C)n(-c4ccccc4)c3C)C(=O)N=C2S1 | -8.51% (inactive) |  |
| CC1=CC(C)(C)N(C(=O)CSc2nnc(-c3ccccc3)o2)c2ccc(C)cc21 | -11.5% (inactive) |  |
| CCN1C(=O)/C(=C2\SC(N3CCCCC3)=NC2=O)c2ccccc21 |  | 11.2 µM (active) |
| CC(C)NC(=O)C(=O)N/N=C/c1ccco1 | -18.5% (inactive) |  |
| Cc1ccc(NC(=O)c2oc3ccccc3c2NC(=O)Cc2cccs2)cc1 | 1.47% (inactive) |  |
| CCOc1ccc2nc(NC(=O)c3cc([N+](=O)[O-])ccc3N3CCOCC3)sc2c1 |  | 3.16 µM (active) |
| CC(=O)Oc1c2c(c3c(c1CC=C(C)C)O[C@@]14C(=CC5CC1C(C)(C)OC4(C/C=C(\C)C(=O)O)C5=O)C3=O)OC(C)(CCC=C(C)C)C=C2 (stereo partly specified) |  | 31.6 µM (active) |
| COc1cc(C(=S)NCc2ccccc2)cc(Br)c1O |  | 35.5 µM (active) |
| Cc1c(C=O)n(C)n(-c2ccccc2)c1=O | 0.926% (inactive) |  |
| COc1cc(NS(=O)(=O)c2ccc(N=Cc3c(C)[nH]n(-c4ccccc4)c3=O)cc2)nc(OC)n1 | -9.16% (inactive) |  |
| CCOC(=O)C1=NO[C@@]2(C=C(Br)C(=O)[C@H]3O[C@H]32)C1 |  | 15.8 µM (active) |
| O=C(Nc1ccc2nc(SCCOc3ccccc3Cl)sc2c1)c1ccco1 | 5.98% (inactive) |  |
| COCCCNC(=O)c1ccc(NC(=O)c2nsc3ccccc23)cc1 | -4.75% (inactive) |  |
| Cc1ccc(OCC(=O)OCc2cc(=O)n3nc(C4CC4)sc3n2)cc1C | -2.32% (inactive) |  |
| COc1c(O)ccc2c1CN1CCc3cc4c(cc3C1C2)OCO4 (stereo unspecified) |  | 22.4 µM (active) |
| Cc1ccc(C)c(NC(CC(=O)c2ccccc2)C(=O)OCC(=O)c2cccs2)c1 (stereo unspecified) | -13.7% (inactive) |  |

| Structure (SMILES) | activity, negative = inhibition | Potency |
| --- | --- | --- |
| N/C(=N\OC(=O)Cc1ccccc1[N+](=O)[O-])c1ccc(Br)cc1 | -2.47% (inactive) |  |
| O=C(NC1CCCCC1)c1cc([N+](=O)[O-])ccc1N1CCOCC1 | -5.97% (inactive) |  |
| CCOCCc1nn2c(=O)cc(COC(=O)CNC(=O)c3ccc(C(C)(C)C)cc3)nc2s1 | -14% (inactive) |  |
| COCCN(Cc1ccco1)C(=O)Cn1ncc2c([nH]c3ccccc32)c1=O | 4.47% (inactive) |  |
| Cc1ccccc1CNC(=O)CCCn1nc(C)c2sc3ccccc3c2c1=O | 11.6% (inactive) |  |
| Cc1c(C(=O)N/N=C/c2ccccc2)[nH]c2c([N+](=O)[O-])cccc12 | -2.9% (inactive) |  |
| Cc1cn(C)c(CC(=O)NCc2ccc(Cl)cc2)c1C(=O)O | -5.43% (inactive) |  |
| Oc1ccc(/C=N/NC2=NCCCCC2)c(O)c1 | -11.4% (inactive) |  |
| Cc1ccccc1C(=O)Nc1cc(C)c(O)c(-c2nc3ccccc3o2)c1 | -2.98% (inactive) |  |
| Cn1nnnc1SCCCNCc1cccc(OCc2ccc(Cl)cc2)c1 | -14.2% (inactive) |  |
| COc1ccc(S(=O)(=O)c2c(Nc3ccc(C)cc3)sc(C(=O)c3ccc(C)cc3)c2N)cc1 | -1.21% (inactive) |  |
| Cc1cc(C)cc(-n2c(SCC(=O)NCC3CCCO3)nc3c([nH]c4ccccc43)c2=O)c1 (stereo unspecified) | -15.4% (inactive) |  |
| CCc1ccc(NS(=O)(=O)c2ccc3[nH]cc(C(=O)NCCc4cccc(C)c4)c(=O)c3c2)cc1 | -0.768% (inactive) |  |
| COCC(C)NS(=O)(=O)c1ccc(N2CCCCS2(=O)=O)cc1 (stereo unspecified) | 6.23% (inactive) |  |
| COC(=O)Cc1[nH]n(-c2nc3ccccc3s2)c(=O)c1C(C)=Nc1ccc(OC)cc1 | 12% (inactive) |  |
| Cc1cc(C)c(C#N)c(SCC(=O)Nc2ccccc2)n1 | 4.95% (inactive) |  |
| CCCNC(=O)C1CCN(c2nc3ccc(C)cc3[nH]2)CC1 | -0.761% (inactive) |  |
| COc1ccccc1NC(=O)c1cc(C2CC2)nc2c1c(C)nn2-c1ccc(C)cc1 | -1.61% (inactive) |  |
| Cc1ccc2oc3c(c(=O)c2c1)C(c1ccc([N+](=O)[O-])cc1)N(CCCN1CCOCC1)C3=O (stereo unspecified) | -4.43% (inactive) |  |
| Cc1ccc(C)c(CNC(=O)c2cc3ccccn3n2)c1 | -8.43% (inactive) |  |
| COc1cc(/C=N/NC(=O)c2ccccc2)ccc1OS(=O)(=O)c1ccccc1 | -1.52% (inactive) |  |
| CCc1ccc(N(CC)C(=O)CCn2cnc3onc(-c4ccc(F)cc4)c3c2=O)cc1 | -16.1% (inactive) |  |
| COC(OC)c1ccnc(SCc2ccccc2Cl)n1 |  | inactive |
| O=C(CN1C2=NCCN2c2ccccc21)c1cccs1 | 2.91% (inactive) |  |
| CSc1ccc(C2C(C(=O)Nc3ccccc3)=C(C)Nc3nc4ccccc4n32)cc1 (stereo unspecified) | 17.8% (inactive) |  |
| Cc1c(NC(=O)CCC2CCCCC2)cc(C(=O)N2CCOCC2)cc1[N+](=O)[O-] | -8.07% (inactive) |  |

| Structure (SMILES) | activity, negative = inhibition | Potency |
| --- | --- | --- |
| Cc1ccccc1CNC(=O)C1CCCN(S(=O)(=O)N(C)c2ccc(F)cc2)C1 (stereo unspecified) | -7.18% (inactive) |  |
| Fc1ccc(/C=N/Nc2nc(-c3cccnc3)nc3ccccc23)cc1 | -19.8% (inactive) |  |
| CSc1ccc(S(=O)(=O)NC2CCCCC2)cc1 | -14.1% (inactive) |  |
| CCc1nnc(SCC(=O)Nc2cc(OC)ccc2OC)nc1CC | -13.1% (inactive) |  |
| COc1cccc(C(=O)NC(=O)Nc2ccc(-c3cc(C(F)(F)F)nn3-c3ccccc3)cc2)c1 | 6.06% (inactive) |  |
| O=C(NC1CC(=O)N(c2ccc(Cl)cc2)C1)C1CCCC1 (stereo unspecified) | -3.22% (inactive) |  |
| CCOC(=O)C1CCCN(S(=O)(=O)c2cc(-c3cc(C)no3)ccc2OC)C1 (stereo unspecified) | -5.37% (inactive) |  |
| O=C(NC(Cc1c[nH]c2ccccc12)C(=O)N/N=C/c1ccc(Br)cc1)c1cccs1 (stereo unspecified) | 1.42% (inactive) |  |
| COc1ccccc1Cc1nc2ccccc2nc1SCC(=O)N1CCCc2ccccc21 | -6.43% (inactive) |  |
| COc1ccc(C2=NN(c3ccccc3)C(c3cccs3)C2)cc1 (stereo unspecified) | -9.36% (inactive) |  |
| Cc1ccc(C)c(S(=O)(=O)n2nc(C)c(S(=O)(=O)N3CCC(C)CC3)c2C)c1 | 1.74% (inactive) |  |
| Cc1cccc(C2=N/C(=C/c3cccs3)C(=O)O2)c1 | -11.6% (inactive) |  |
| COc1cc(NC(=O)Cn2c(=O)n(Cc3ccco3)c(=O)c3oc4ccccc4c32)cc(OC)c1 | 8.95% (inactive) |  |
| COc1cc(/C=C(\C#N)c2nc3c(s2)CC(C)CC3)ccc1O (stereo unspecified) |  | 12.6 µM (active) |
| CNc1ccc(SC#N)cc1 |  | 12.6 µM (active) |
| CCOC(=O)c1sc(NC(=O)COc2ncnc3ccccc23)c(C(=O)OCC)c1C | 13.3% (inactive) |  |
| O=[N+]([O-])c1cccc(C2=NCCS2)c1 | 4.06% (inactive) |  |
| Cc1ccc2cccc(NC(=O)C(C)Oc3ccc(C)c(C)c3)c2n1 (stereo unspecified) | 6.23% (inactive) |  |
| Cc1cc(C)c([N+](=O)[O-])cc1-c1ccc(/C=N/NC(=O)c2nonc2N)o1 |  | 5.01 µM (active) |
| CCOc1ccc(CNC(=O)c2ccc3nc(CC)c(CC)nc3c2)cc1OC | 0.219% (inactive) |  |
| O=C(/C=C/c1ccc(Cl)c([N+](=O)[O-])c1)c1ccc(O)cc1 |  | 15.8 µM (active) |
| COc1cc(-c2noc(-c3ccc(N4CCCC4)c([N+](=O)[O-])c3)n2)cc(OC)c1OC | 1.35% (inactive) |  |
| CCOc1cccc(CC(=O)N2CCc3c([nH]c4ccccc34)C2c2ccc(OC)cc2)c1OCC (stereo unspecified) | -12.2% (inactive) |  |
